PubChem BioAssay (NCI)
About 83,000 compounds went through this panel and 20% of them were active in at least one assay; those are over-represented in the sample as a whole.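 Percent growth is the endpoint: 0 to 100 indicates growth inhibition (40 means 60% inhibition), 0 means no net growth, and negative values indicate cell death.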 Active and inactive are the calls of the source. The calls were made as follows: active = growth percent below 10; inactive = the rest.

Legend:
Test in all cases: NCI-60 one-dose screen, 48 h (100 = growth as untreated, 0 = no growth, -100 = all killed)
Conditions in all cases: 10 µM unless noted
NCI-H23 lung = system: NCI-H23 lung
NCI-H226 lung = system: NCI-H226 lung
NCI-H322M lung = system: NCI-H322M lung
HOP-62 NSCLC = system: HOP-62 NSCLC
NCI-H460 lung = system: NCI-H460 lung
HOP-92 NSCLC = system: HOP-92 NSCLC
NCI-H522 lung = system: NCI-H522 lung
A549/ATCC NSCLC = system: A549/ATCC NSCLC
786-0 renal = system: 786-0 renal
COLO 205 colon = system: COLO 205 colon

Measured: growth

CC(C)(C)OC(=O)Nc1ccc2c(c1)C(NC(=O)Nc1cccc(C#N)c1)CC(C)(C)O2 (configuration not stated)
inactive: NCI-H23 lung 41% | NCI-H226 lung 48.4% | NCI-H322M lung 73.6% | HOP-62 NSCLC 45.8% | NCI-H460 lung 25.9% | HOP-92 NSCLC 39.1% | NCI-H522 lung 33.7% | A549/ATCC NSCLC 40% | 786-0 renal 50.8% | COLO 205 colon 53.7%

CC(=O)OC1CCC2(C)C(=CC3C4CCC(=O)C4(C)CCC32)C1 (configuration not stated)
inactive: NCI-H23 lung 102% | NCI-H226 lung 107% | NCI-H322M lung 113% | HOP-62 NSCLC 111% | NCI-H460 lung 108% | HOP-92 NSCLC 101% | NCI-H522 lung 96.9% | A549/ATCC NSCLC 101% | 786-0 renal 102% | COLO 205 colon 94%

CCn1c(C)nc2cc(C(N)=O)ccc21
inactive: NCI-H23 lung 94.3% | NCI-H226 lung 89.9% | NCI-H322M lung 86.8% | HOP-62 NSCLC 89.3% | NCI-H460 lung 101% | HOP-92 NSCLC 90.7% | NCI-H522 lung 90.7% | A549/ATCC NSCLC 104% | 786-0 renal 96.3% | COLO 205 colon 120%

CCc1ccccc1NC(=O)/C(C#N)=C/c1ccc(OC)cc1
inactive: NCI-H23 lung 98.2% | NCI-H226 lung 97.5% | NCI-H322M lung 87.8% | HOP-62 NSCLC 96% | NCI-H460 lung 104% | HOP-92 NSCLC 86.9% | NCI-H522 lung 91.4% | A549/ATCC NSCLC 94% | 786-0 renal 107% | COLO 205 colon 119%

CC(=O)N1N=C(c2ccc(Nc3nc(Nc4ccc(F)cc4)nc(Nc4ccc(F)cc4)n3)cc2)CC1c1cccc([N+](=O)[O-])c1 (configuration not stated)
inactive: NCI-H23 lung 78.9% | NCI-H226 lung 101% | NCI-H322M lung 85.6% | HOP-62 NSCLC 82% | NCI-H460 lung 102% | HOP-92 NSCLC 71.2% | NCI-H522 lung 77% | A549/ATCC NSCLC 91.1% | 786-0 renal 86.4% | COLO 205 colon 84.9%

Cc1cc(=O)oc2c1ccc1oc(C#N)c(C)c12
inactive: NCI-H23 lung 97.9% | NCI-H226 lung 107% | NCI-H322M lung 98.9% | HOP-62 NSCLC 103% | NCI-H460 lung 108% | HOP-92 NSCLC 82% | NCI-H522 lung 102% | A549/ATCC NSCLC 99.8% | 786-0 renal 84.9% | COLO 205 colon 121%

CCc1ccccc1-n1c(-c2ccc(Cl)cc2)cc(-c2ccc(Cl)cc2)c(C#N)c1=O
inactive: NCI-H23 lung 94.2% | NCI-H226 lung 97.4% | NCI-H322M lung 83.7% | HOP-62 NSCLC 107% | NCI-H460 lung 93.9% | HOP-92 NSCLC 72.4% | NCI-H522 lung 78.1% | A549/ATCC NSCLC 94.7% | 786-0 renal 98% | COLO 205 colon 89.4%

COc1cc(C(=O)/C=C/c2c(-c3ccc(F)cc3)nc3sc(C)cn23)cc(OC)c1OC
inactive: NCI-H23 lung 28.9% | NCI-H226 lung 58.5% | NCI-H322M lung 52% | HOP-62 NSCLC 79% | NCI-H460 lung 28.7% | HOP-92 NSCLC 23.4% | NCI-H522 lung 93.4% | A549/ATCC NSCLC 45.4% | 786-0 renal 40.8% | COLO 205 colon 52%

Cn1c(=O)c2c(nc(Cl)n2CCl)n(C)c1=O
inactive: NCI-H226 lung 120% | NCI-H322M lung 103% | HOP-62 NSCLC 115% | NCI-H460 lung 111% | HOP-92 NSCLC 97.6% | NCI-H522 lung 84.8% | A549/ATCC NSCLC 106% | 786-0 renal 90.4% | COLO 205 colon 60.8%
active: NCI-H23 lung 3.75%

COc1ccc(NC(=O)CSc2nnc(-c3cc(-c4ccccc4)nc4ccccc34)n2-c2ccccc2)cc1
inactive: NCI-H23 lung 92.1% | NCI-H226 lung 89.3% | NCI-H322M lung 94.6% | HOP-62 NSCLC 101% | NCI-H460 lung 102% | HOP-92 NSCLC 87.3% | NCI-H522 lung 80.1% | A549/ATCC NSCLC 92.4% | 786-0 renal 97.3% | COLO 205 colon 116%

Clc1cc(Cl)cc(Nc2ccc3cc(OCCCN4CCOCC4)ccc3n2)c1
active: NCI-H522 lung -21.1% | 786-0 renal -36.6% | COLO 205 colon -51.3%
inactive: NCI-H23 lung 37.6% | NCI-H226 lung 68.5% | NCI-H322M lung 59.4% | HOP-62 NSCLC 22% | NCI-H460 lung 17.5% | HOP-92 NSCLC 27.5%

COc1ccc(/C=C/c2c(C(=O)/C=C/c3cccs3)c(C)nc3ccccc23)cc1
inactive: NCI-H23 lung 67.3% | NCI-H226 lung 76% | NCI-H322M lung 89.7% | HOP-62 NSCLC 93.2% | NCI-H460 lung 83.6% | HOP-92 NSCLC 42.7% | NCI-H522 lung 62.6% | 786-0 renal 90.6% | COLO 205 colon 78.4%

Oc1c(CN2CCCC2)cc(COCc2ccc(Br)cc2)c2cccnc12
inactive: NCI-H23 lung 20.7% | HOP-92 NSCLC 27.6% | COLO 205 colon 39.1%
active: NCI-H226 lung -0.576% | NCI-H322M lung -5.34% | HOP-62 NSCLC -4.92% | NCI-H460 lung -21.8% | NCI-H522 lung -45% | 786-0 renal -8.02%

O=C(CCc1nnc(CN(c2ccccc2)c2ccccc2)o1)c1nc2ccccc2[nH]1
inactive: NCI-H23 lung 85.1% | NCI-H226 lung 107% | NCI-H322M lung 84.4% | HOP-62 NSCLC 89.1% | NCI-H460 lung 99.6% | HOP-92 NSCLC 60.6% | NCI-H522 lung 73.9% | 786-0 renal 100% | COLO 205 colon 102%

COc1cccc(-c2nn(-c3ccccc3)cc2-c2ccnc(NCCNC(=O)Nc3ccccc3)c2)c1
inactive: NCI-H23 lung 62.5% | NCI-H226 lung 63.9% | NCI-H322M lung 89.8% | HOP-62 NSCLC 58.7% | NCI-H460 lung 53.8% | HOP-92 NSCLC 33% | NCI-H522 lung 47.6% | 786-0 renal 43.2% | COLO 205 colon 50.4%

COc1cc2c(cc1-c1c(C)noc1C)ncc1nc(C3CCCCC3)n(C3CCC(OC(F)F)CC3)c12 (configuration not stated)
active: HOP-92 NSCLC 1.82% | NCI-H522 lung -12.2% | COLO 205 colon 1.16%
inactive: NCI-H23 lung 40.8% | NCI-H226 lung 62.2% | NCI-H322M lung 54.7% | HOP-62 NSCLC 38.3% | NCI-H460 lung 37.3% | 786-0 renal 41.4%

Cc1ccccc1NC(=O)N/C(N)=N/c1nc(-c2cccc([N+](=O)[O-])c2)cs1
inactive: NCI-H23 lung 16.8% | NCI-H226 lung 58.8% | NCI-H322M lung 90.7% | HOP-62 NSCLC 42.3% | NCI-H460 lung 27% | HOP-92 NSCLC 60.2% | NCI-H522 lung 18% | 786-0 renal 71.6% | COLO 205 colon 37.5%

N#Cc1c(N)nc2c(C#N)c(NC(=O)c3ccccc3)nn2c1-c1ccccc1
inactive: NCI-H23 lung 87% | NCI-H226 lung 78% | NCI-H322M lung 94.7% | HOP-62 NSCLC 90.7% | NCI-H460 lung 96.8% | HOP-92 NSCLC 82.5% | NCI-H522 lung 86.5% | 786-0 renal 102% | COLO 205 colon 103%

CC/C=C\C[C@H](O)C/C=C1/C(=O)C=C[C@@H]1C/C=C\CCCCO
active: NCI-H226 lung -23.9% | HOP-62 NSCLC 6.06% | NCI-H460 lung 0.172% | NCI-H522 lung -40.2% | 786-0 renal -49.6% | COLO 205 colon -34.3%
inactive: NCI-H23 lung 60.9% | NCI-H322M lung 50.8% | HOP-92 NSCLC 48.8%

Cc1cc(NCc2cc(Nc3ccnc4cc(Cl)ccc34)ccc2F)nc(N2CCN(C)CC2)n1
inactive: NCI-H23 lung 39.3% | NCI-H226 lung 64.1% | NCI-H322M lung 33.8% | HOP-92 NSCLC 45.4%
active: HOP-62 NSCLC 6.67% | NCI-H460 lung -45.3% | NCI-H522 lung -30.8% | 786-0 renal -69.7% | COLO 205 colon -73.4%

CC1=CN2C(=O)C3C4=C(CCCC4)SC3N=C2CN1c1c(C)cccc1C (configuration not stated)
inactive: NCI-H23 lung 91.1% | NCI-H226 lung 71% | NCI-H322M lung 109% | HOP-62 NSCLC 82.5% | NCI-H460 lung 76.6% | HOP-92 NSCLC 55.2% | NCI-H522 lung 77.4% | 786-0 renal 75.9% | COLO 205 colon 110%

O=C1/C(=C\c2cccnc2)SC(=S)N1CCc1ccc(O)cc1
inactive: NCI-H23 lung 50% | NCI-H226 lung 94.2% | NCI-H322M lung 91.5% | HOP-62 NSCLC 45.6% | NCI-H460 lung 18.7% | HOP-92 NSCLC 27.4% | NCI-H522 lung 11.9% | 786-0 renal 39.1% | COLO 205 colon 79.9%

COc1ccc(C(=O)Nn2c(NCC(=O)N3c4ccccc4Sc4ccccc43)nnc2-c2ccc(O)cc2)cc1
inactive: NCI-H23 lung 94.4% | NCI-H226 lung 101% | NCI-H322M lung 104% | HOP-62 NSCLC 103% | NCI-H460 lung 110% | HOP-92 NSCLC 87.9% | NCI-H522 lung 92.2% | 786-0 renal 100% | COLO 205 colon 112%

C[n+]1cc2cc(C(N)=O)[nH]c3c(=N)c(Cl)c(N)c1c23
inactive: NCI-H23 lung 56.6% | NCI-H226 lung 57.1% | NCI-H322M lung 80.5% | HOP-62 NSCLC 37.9% | NCI-H460 lung 23.8% | HOP-92 NSCLC 80% | NCI-H522 lung 35.2% | 786-0 renal 49.1% | COLO 205 colon 44.1%

COC(=O)c1c2c(c(C)[n+]([O-])c1C)C(=O)C(NCc1ccc(F)c(Cl)c1)=CC2=O
active: NCI-H322M lung 3.24% | NCI-H460 lung 7.33% | NCI-H522 lung -26.6% | 786-0 renal -93.5% | COLO 205 colon -75.5%
inactive: NCI-H23 lung 16.3% | NCI-H226 lung 84.3% | HOP-62 NSCLC 28.3% | HOP-92 NSCLC 19%

COc1ccccc1NC(=O)N/C(N)=N/c1nc2ccccc2s1
active: NCI-H522 lung 4.23% | COLO 205 colon -3.41%
inactive: NCI-H23 lung 33% | NCI-H226 lung 63.4% | NCI-H322M lung 41.6% | HOP-62 NSCLC 32.7% | NCI-H460 lung 10.1% | HOP-92 NSCLC 62.1% | 786-0 renal 40.2%

CCCCCCCCCCCCCCCCCCOc1ccccc1CC(=O)OCCC[N+](C)(C)C
inactive: NCI-H23 lung 46.4% | NCI-H226 lung 78% | NCI-H322M lung 84.3% | HOP-62 NSCLC 67.1% | NCI-H460 lung 80.1% | HOP-92 NSCLC 39.6% | NCI-H522 lung 36.3% | 786-0 renal 50.7% | COLO 205 colon 16.7%

Cc1c(C(=O)N[C@@H](Cc2ccccc2)C(=O)C(=O)NCCc2ccccc2)[nH]c2ccccc2c1=O
inactive: NCI-H23 lung 93.5% | NCI-H226 lung 101% | NCI-H322M lung 96.2% | HOP-62 NSCLC 111% | NCI-H460 lung 87.2% | HOP-92 NSCLC 116% | NCI-H522 lung 97.6% | 786-0 renal 107% | COLO 205 colon 31.2%
